Compound activity: PubChem, National Center for Advancing Translational Sciences (NCATS)
HT1080NT lethal = kills 2HG-producing HT-1080-NT fibrosarcoma cells; HT-1080-NT fibrosarcoma viability, CellTiter-Glo ATP luminescence, 48 h; Potency, µM (doses to about 46.1 µM), without a hit: at the top dose activity, negative = less viability, actives largely listed as cytotoxic; actives 1.6% (n = 360,000);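 note: NT is the 2HG producing partner of a matched IDH1 knockdown line; 0% = DMSO-treated cells and -100% = media-only wells without cells; nearly all actives have a fitted effect of over 55% in size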
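HT-1080-NT; 750 cells/well; 5% FBS RPMI; 48 h compound, 37 degrees C; CellTiter-Glo luminescence; curve fitting and curve-class assignment.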
TDP1 cell noCPT = qHTS for Inhibitors of human tyrosyl-DNA phosphodiesterase 1 (TDP1): qHTS in cells in absence of CPT. DT40 Tdp1-/- hTDP1 cells, no CPT, ATP luminescence, 48 h. Potency, µM (highest dose often 46.2 µM), for the others: top-dose activity change, negative = growth inhibition, hits mostly inhibitors. actives 15% (n = 420,000). AID 686978, 2013; note: nearly all actives have a fitted effect of over 55% in size
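Readout: luminescence from CellTiter-Glo after 30 min in the dark at RT. Cells: DT40 Tdp1-/- with stable hTDP1, 400/well. Exposure: compounds alone, ≥48 hr, 37 °C.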
KB-V1 MDR tox = KB-V1 MDR subline cytotoxicity; KB-V1 MDR cells viability, CellTiter-Glo, 72 h; Potency, µM (series often up to 46.1 µM), hits mostly cytotoxic; actives 3.4% (n = 400,000); AID 1347076; note: nearly all actives have a fitted effect of over 60% in size
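qHTS viability screen in drug-selected KB-V1 MDR cells: 72 h compound treatment at 37 degrees C, ATP luminescence end point.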
HT1080 IDH1KD tx = kills HT-1080 cells with IDH1 knockdown | HT-1080 IDH1 knockdown viability, ATP luminescence, 48 h | Potency, µM (top dose mostly 46.1 µM), for the others: top-dose activity, negative = toxicity, hits mostly cytotoxic | actives 2% (n = 360,000);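 note: 0% = DMSO wells and -100% = cell-free medium wells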
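After a 2 h attachment period, IDH1KD HT-1080 cells took pin-transferred compound for 48 h at 37 °C; ATP-based luminescence after 10 min room-temperature reagent incubation reported viability.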
TDP1 cell CPT = growth inhibition of DT40 Tdp1-/-;hTDP1 cells with camptothecin (screen for TDP1 inhibitors); chicken DT40 Tdp1-/-;hTDP1 cells + 20 nM CPT, ATP luminescence, 48 h; Potency, µM (doses to about 46.2 µM), for inactives: at the highest dose activity change, negative = growth inhibition, hits mostly inhibitors; actives 12% (n = 420,000); AID 686979; note: nearly all actives have a fitted effect of over 55% in size
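Chicken DT40 Tdp1-/- cells complemented with human TDP1, 400 cells/well, exposed to compounds plus 20 nM camptothecin for at least 48 h at 37 C; viability read as ATP content by CellTiter-Glo luminescence.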
KB-3-1 cytotox = KB-3-1 parental cell cytotoxicity; KB-3-1 viability, CellTiter-Glo ATP luminescence, 72 h; Potency, µM (series often up to 46.1 µM), usual class: cytotoxic; actives 1.4% (n = 400,000); AID 1347075; note: nearly all actives have a fitted effect of over 60% in size
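Screening of KB-3-1 cells (DMEM, 10% FBS, phenol-red free) ran from lowest to highest compound concentration; after 72 h at 37 °C viability was read luminescently and curves fitted.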
An asterisk follows results filed as active; i = inactive; ? = inconclusive; . = no result given; ! = not active in a repeat. Rows were chosen to be rich in hits. Some 19% of all compounds tested hit in one or more screens of this group. Calls come from the whole dose curve; as a rule, active = well fitted curve in the direction sought with a large enough effect; inconclusive = small, poorly fitted or top-dose-only effect, or another doubt; inactive = no such curve, though single readings can be large; an effect the other way counts as inactive or inconclusive. Unless noted, % is set by controls: 0 for no effect and ±100 for the full control effect; potency is the fitted concentration of half-maximal effect.

SMILES | HT1080NT lethal | TDP1 cell noCPT | KB-V1 MDR tox | HT1080 IDH1KD tx | TDP1 cell CPT | KB-3-1 cytotox
Cc1ccc2cc(CN(CC3CCCO3)S(=O)(=O)c3cccc4nsnc34)c(=O)[nH]c2c1 (stereo not drawn) | -1% | 18µM* | i | 12% | ? | i
O/N=C(/C[n+]1cccc(Br)c1)c1ccc2ccccc2c1 | . | 13µM* | i | . | ? | i
COc1cc2c3nnc(-c4ccc(F)cc4)c-3cn(Cc3ccccc3F)c2cc1OC | ? | 2.6µM* | i | ? | 3.7µM* | 15µM*
CC(C)n1cc(/C=C/c2cc[n+](C)cc2)c2ccccc21 | ? | 0.52µM* | i | 9.2µM* | 0.52µM* | 1.3µM*
CC(C)n1cc(CN2CCCC(CO)(Cc3cccc(Cl)c3)C2)cn1 (stereo not drawn) | 8% | -27% | i | 18% | -1% | i
Cc1nn(-c2ccccc2)c(C)c1-c1cc(C(=O)N/N=C/c2ccc(O)cc2)[nH]n1 | ? | ? | i | ? | 26µM* | ?
O=C1Nc2c(c(=O)[nH]c(=O)n2-c2ccc(Cl)cc2)C1(NS(=O)(=O)c1ccccc1)C(F)(F)F (stereo not drawn) | . | 8% | ? | . | 3% | i
COc1ccc(OC)c(CCNC(=O)C2CCN(c3ncnc4c3nc3n4CCCCC3)CC2)c1 | 15% | ? | i | 10% | ? | i
CN(CC(=O)Nc1c(Cl)cccc1Cl)C(=O)c1cccc(-n2cccc2)c1 | -15% | -17% | i | -9% | 16µM* | i
Cc1c(NC(=O)c2nc3ccccc3nc2N2CCCCC2)cccc1[N+](=O)[O-] | . | ? | i | . | ? | i
C=CCN(c1cccc(C(F)(F)F)c1)S(=O)(=O)c1cccc(C(=O)OCC(=O)NCCC)c1 | 5% | -3% | i | 5% | 8% | i
CCc1nn(-c2ccccc2)c(N)c1-c1ccc(OC)c(OC)c1 | 2% | 6% | i | -17% | 3% | i
Nc1nc(SCc2ccc([N+](=O)[O-])cc2)c2ncn([C@@H]3O[C@H](CO)[C@@H](O)[C@H]3O)c2n1 | . | -27% | . | . | -2% | .
CCOc1ccccc1CNS(=O)(=O)c1ccc2c(c1)CCCN2C(C)=O | . | ? | i | . | ? | i
C=C1C(=O)O[C@H]2C1CC[C@@](C)(O)C13C=CC(C)(C21)C1(C3)C(=O)O[C@@H]2C3C(C)=CCC3[C@](C)(O)C[C@H](OC(C)=O)C21 (stereo partly drawn) | ? | 16µM* | i | ? | ? | i
COc1ccc(-c2ccc([C@H]3[C@H]4C=CC[C@@H](C)[C@@H]4C(=O)N3Cc3ccccc3)c(F)c2)cc1OC | ? | 16µM* | ? | ? | 18µM* | ?
COc1ccc(-c2noc(CCC(=O)NC3CCCCCC3)n2)cc1 | 9% | 1% | i | -4% | ? | i
Cn1cc(C2N3CC4(C)CN2CC(C)(C3)C4=O)c2ccccc21 (stereo not drawn) | -7% | -6% | i | 0% | -10% | i
Cc1nn2c(COc3ccc(NC(=O)c4ccccc4Cl)cc3)nnc2c2ccccc12 | ? | 23µM* | ? | 15µM* | 18µM* | ?
CCOc1ccc(NC(=O)CN(C)C(=O)c2ccc(NC3CC3)c([N+](=O)[O-])c2)cc1OCC | -5% | -40% | i | 5% | -19% | i
N[C@@H](CO)C(=O)O | . | -13% | . | . | 9% | .
COc1ccc(C(=O)NCC(c2ccc3c(c2)OCO3)N2CCN(c3ccc(OC)cc3)CC2)cc1 (stereo not drawn) | 0% | 5.8µM* | i | -8% | 3.3µM* | i
O=C(CN1CCN(Cc2ccc(Cl)cc2)C1=O)NCCCN1CCN(c2ccc(F)cc2)CC1 | ? | 10µM* | i | 16µM* | 8.9µM* | ?
NNc1nc2c(-c3ccc(Cl)cc3)nnn2c2ccccc12 | 2% | ? | i | -2% | 10µM* | i
O=C(NC(c1ccc(Cl)cc1)c1cnccn1)C1CCN(CCOc2ccc(F)cc2)CC1 (stereo not drawn) | ? | 18µM* | i | ? | ? | i
SMILES | HT1080NT lethal | TDP1 cell noCPT | KB-V1 MDR tox | HT1080 IDH1KD tx | TDP1 cell CPT | KB-3-1 cytotox
Cc1cccc(NCc2nnc(-c3ccccc3)o2)c1C | -17% | ? | 18µM* | -18% | ? | i
CCOc1ncccc1C(=O)OCc1cccc([N+](=O)[O-])c1 | -2% | 6% | i | 13% | 1% | i
Cc1ccc(F)c(S(=O)(=O)NC(=O)C2(C)CCN2C(=O)Cc2ccsc2)c1 (stereo not drawn) | 13% | -3% | i | 14% | 10% | i
COc1cccc(NC(=O)Cn2c(=O)n(-c3ccccc3)c(=O)c3sccc32)c1 | -2% | 13µM* | i | -8% | ? | ?
COc1cc2c(C(=O)N3CCN(C)CC3)c(C)n(-c3ccccc3)c2cc1Br | -5% | 16% | i | -2% | 2% | i
CN(C)C(=O)c1ccc(N=Nc2c(O)c3ccccc3[nH]c2=O)cc1 | 5.8µM* | 21µM* | ? | 6.5µM* | 21µM* | i
Cn1cnc(NCc2ccccc2)c1[N+](=O)[O-] | 2% | -4% | i | 2% | 1% | i
N#Cc1ccc(-c2cccs2)nc1SCC(=O)Nc1cccc(C(F)(F)F)c1 | . | 21µM* | i | . | ? | i
Cc1ccc(NC(=O)c2c(NC(=O)C(F)(F)F)sc3c2CCCCC3)cc1 | . | 3.7µM* | . | . | 2.6µM* | .
COc1ccc(C(=O)N2CCC(C(=O)c3c(C)cc(C)cc3C)CC2)cc1 | -16% | 23µM* | i | -8% | ? | i
CN(CCO)c1cccc2c1S(=O)(=O)N[C@H](Cc1ccccc1)CO2 | 3% | -18% | i | 1% | -13% | i
Cc1ccccc1NC(=O)c1cccc(NC(=O)c2ccccc2C(=O)O)c1 | 11% | 2% | i | 11% | 13% | i
Cc1ccc(S(=O)(=O)N2CCCc3cc(NC(=O)c4ccc(F)c(F)c4)ccc32)cc1 | . | ? | i | . | ? | i
Cc1cc(C)c2nc(NC(=O)c3ccc([N+](=O)[O-])o3)sc2c1 | 11% | 3% | i | -18% | -9% | i
Cc1ccc(C)c(CSc2nnc([C@@H](N)C(C)C)o2)c1 | -9% | -1% | 15µM* | -9% | -23% | i
COc1ccc(-n2c(CNC(=O)c3cccc4ccccc34)nnc2SC)cc1 | . | -21% | . | . | 9% | .
CN(C)c1ccc(/C=N/NC(=O)CNC(=O)c2ccncc2)cc1 | 9% | 12% | i | 17% | -15% | i
CCc1ccc(-c2cc(C)no2)cc1S(=O)(=O)NCc1ccccc1OC | -12% | -30% | i | -4% | ? | i
CN1OC[C@@H]2CN(C(=O)CCc3ccccc3)[C@H](c3cccc(-c4ccc(C#N)cc4)c3)C[C@@H]21 | -3% | ? | i | -16% | ? | i
